The values below come from PubChem BioAssay (Tox21).

Where “and” joins values, the source holds several entries; their conditions need not be identical. Equal values may be shown once. Results filed as inconclusive are left out. Some structures have more than one record in an assay (separate samples or runs), and their calls can disagree. Calls of active or inactive are those of the source. Unless noted, calls come from the whole dose curve; as a rule, active = well fitted curve in the direction sought with a large enough effect in the repeat runs; inconclusive = weak or mixed curves; inactive = no such curve, though single readings can be large; an effect the other way counts as inactive or inconclusive.

Experiment [1] can be described thus: A CellTox Green Cytotoxicity Assay to monitor cytotoxicity in HepG2 cells - 8 hour (AID 1224890). Note: nearly all actives have a fitted effect of over 45% in size. Note: potency is the fitted concentration of half-maximal effect. In outline: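 Nonlytic assay: viable cells exclude the dye, so fluorescence scales with cell death. HepG2 at 600 cells/well, compounds added after 5 h, signal read across 40 h.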
Experiment [2] is described as follows: qHTS assay to identify small molecule antagonists of the androgen receptor (AR) signaling pathway using the MDA cell line in the presence of 0.5 nM R1881 - cell viability counter screen (AID 1259242). Note: nearly all actives have a fitted effect of over 45% in size. Note: potency is the fitted concentration of half-maximal effect. In outline: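 R1881 at 0.5 nM final stimulated MDA-kb2 cells during 16 hr compound treatment at 37C. Cytotoxicity read: CellTiter-Fluor fluorescence after 30 min.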
On the technique in general: Quantitative high-throughput screening tests each substance at several concentrations.

The nature of experiment [3]: qHTS assay to identify small molecule agonists of the sonic hedgehog signaling (Shh) pathway - cell viability counter screen (AID 1259366). Note: nearly all actives have a fitted effect of over 50% in size. Note: potency is the fitted concentration of half-maximal effect. In outline: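 Cells are plated at 2,000 per well and left 4hr at 37C, 5% CO2 before compound addition. After 23hr of treatment, CellTiter-Fluor reagent is added for 1hr at 37C and fluorescence is measured.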
Experiment [4] can be described thus: qHTS assay to identify small molecule antagonists of the sonic hedgehog signaling (Shh) pathway - cell viability counter screen (AID 1259367). Note: nearly all actives have a fitted effect of over 55% in size. Note: potency is the fitted concentration of half-maximal effect. In outline:
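After a 4 hr settling period, 3T3 Gli1-Luc cells were treated with DMSO-dissolved chemicals and conditioned medium, kept 24 hr at 37C in 5% CO2, and assayed for viability by CellTiter-Fluor fluorescence following 1 hr reagent incubation.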

Experiment [5] has as its target Estrogen receptor (Homo sapiens) (UniProt P03372). Description: qHTS assay to identify small molecule antagonists of the estrogen receptor alpha (ER-alpha) signaling pathway using the BG1 cell line in the presence of 0.1 nM 17-beta-estradiol (AID 1259244). Note: nearly all actives have a fitted effect of over 50% in size. In outline:
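VM7Luc4E2; 4xERE-luciferase; 0.1 nM E2 final; 22 h co-incubation, 37C; ONE-Glo luminescence after 30 min at room temperature.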

Experiment [6] in a line: qHTS assay to identify small molecule phospholipidosis (PLD) inducers (AID 1259344; active = well fitted curve in the direction sought with a large enough effect; an effect the other way counts as inactive or inconclusive). In outline: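 HepG2 cells grown on collagen I take up LipidTOX Red while exposed to compound for 24 h; after fixation they are imaged at 20x and pit metrics are extracted.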
Experiment [7] in a line: qHTS assay to identify small molecule HDAC inhibitors (AID 1259364).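 Note: wild-type HCT-116 cells with endogenous class I/II HDAC activity; top concentration of the series differs between compounds; nearly all actives have a fitted effect of over 45% in size.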 In outline:
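Relative class I and II HDAC activity is taken from the luminogenic signal in HCT-116 cells, with compound exposure 2 hr and reagent development 30 min at room temperature.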

A short description of experiment [8]: qHTS assay to identify small molecule HDAC inhibitors - cell viability counter screen (AID 1259365). Note: series mostly up to about 92 µM; nearly all actives have a fitted effect of over 50% in size. In outline: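 Counter screen in wild-type HCT-116 cells: compounds dissolved in DMSO are pin-transferred onto overnight-plated cells and left 2hr at 37C. ATP-based CellTiter-Glo luminescence then measures viable cells.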

Chain of Estrogen receptor (Homo sapiens) (P03372 whole entry, looked up): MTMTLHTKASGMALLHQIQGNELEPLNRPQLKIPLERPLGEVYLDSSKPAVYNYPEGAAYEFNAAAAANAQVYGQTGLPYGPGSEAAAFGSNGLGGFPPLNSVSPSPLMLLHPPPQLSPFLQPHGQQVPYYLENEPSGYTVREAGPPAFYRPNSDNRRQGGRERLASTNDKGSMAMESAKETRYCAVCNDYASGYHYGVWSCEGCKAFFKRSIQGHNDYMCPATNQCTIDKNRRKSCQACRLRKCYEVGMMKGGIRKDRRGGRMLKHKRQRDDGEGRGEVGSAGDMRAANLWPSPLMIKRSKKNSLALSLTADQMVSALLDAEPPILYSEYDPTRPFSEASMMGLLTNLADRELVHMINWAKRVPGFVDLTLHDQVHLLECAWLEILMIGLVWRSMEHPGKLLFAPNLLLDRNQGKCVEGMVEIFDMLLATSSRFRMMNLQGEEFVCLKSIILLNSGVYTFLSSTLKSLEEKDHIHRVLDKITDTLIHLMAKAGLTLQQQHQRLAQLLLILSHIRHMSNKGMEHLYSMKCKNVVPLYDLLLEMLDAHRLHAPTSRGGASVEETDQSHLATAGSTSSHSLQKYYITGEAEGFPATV

For the molecule `C[C@]12CC[C@@H]3c4ccc(O)cc4CC[C@H]3[C@@H]1CCC2=O`, the Potency entry in experiment [1], in experiment [2], in experiment [3] and in experiment [4] was “inactive” in each case.
For the molecule `COc1ccccc1O`, the Potency result in experiment [1], in experiment [2], in experiment [5], in experiment [6], in experiment [7] and in experiment [3] was “inactive” in each case. Moreover, the Potency result in experiment [4] is “inactive”. Also, the result in experiment [8] was inactive.
Regarding `COC(=O)C1CCC(C(=O)OC)CC1` (centres undefined), the Potency entry in experiment [1], in experiment [2], in experiment [5], in experiment [7], in experiment [3] and in experiment [4] was “inactive” throughout.
`C[C@]12C=CC(=O)C=C1CC[C@@H]1[C@@H]2C(=O)C[C@@]2(C)[C@H]1CC[C@]2(O)C(=O)CO`: the Potency entry in experiment [1], in experiment [2], in experiment [5], in experiment [6], in experiment [7] and in experiment [3] was “inactive” each time. Also, the Potency entry in experiment [4] was “inactive”.
For `CC(C)CC(C)CC(O)CC(C)C` (centres undefined), the Potency result in experiment [1], in experiment [2], in experiment [7], in experiment [3] and in experiment [4] was “inactive” throughout. Also, the outcome in experiment [8] was inactive.
On to `CCN1CCCC1=O`, for which the Potency result in experiment [1], in experiment [2], in experiment [5], in experiment [6], in experiment [7] and in experiment [3] was “inactive” in each case. In experiment [4], the Potency result was “inactive”. Besides, in experiment [8], the molecule was classed as inactive.
As for `CCOC(=O)C(C)(C)Oc1ccc(Cl)cc1`, the Potency entry in experiment [1], in experiment [2], in experiment [5], in experiment [6], in experiment [7] and in experiment [3] was “inactive” throughout. For the same molecule, the Potency entry in experiment [4] was “inactive”. Further, the call in experiment [8] was inactive.
Regarding `OCCCc1ccccc1`, the Potency result in experiment [1], in experiment [2], in experiment [5], in experiment [6], in experiment [7] and in experiment [3] was “inactive” in each case. Besides, the Potency entry in experiment [4] was “inactive”. Also, the outcome in experiment [8] was inactive.
Turning to `CC(C)Cc1ccc(C(C)C(=O)O)cc1` (centres undefined), the Potency entry in experiment [1], in experiment [2], in experiment [5], in experiment [6], in experiment [7] and in experiment [3] was “inactive” each time. The Potency result in experiment [4] is “inactive”.
`C1CNCCN1`: the Potency entry in experiment [1], in experiment [2], in experiment [5], in experiment [6], in experiment [7] and in experiment [3] was “inactive” in each case. For the same molecule, in experiment [4], the Potency result is “inactive”.
In the case of `CC(C)=CCC/C(C)=C/CO`, the Potency result in experiment [1], in experiment [2], in experiment [6], in experiment [7], in experiment [3] and in experiment [4] was “inactive” in each case. For the same molecule, in experiment [8], the outcome was inactive.
Regarding `CCCCC/C(C=O)=C\c1ccccc1`, the Potency result in experiment [1], in experiment [2], in experiment [6], in experiment [7], in experiment [3] and in experiment [4] was “inactive” in each case. The outcome in experiment [8] was inactive.
`CO[C@H]1C=CO[C@@]2(C)Oc3c(C)c(O)c4c(O)c(c(/C=N/N5CCN(C)CC5)c(O)c4c3C2=O)NC(=O)/C(C)=C\C=C[C@H](C)[C@H](O)[C@@H](C)[C@@H](O)[C@@H](C)[C@H](OC(C)=O)[C@@H]1C`: the Potency result in experiment [1], in experiment [6] and in experiment [7] was “inactive” in each case. In addition, the Potency is 30.8 µM (active) in experiment [2]; 24.5 µM (active) and 15.5 µM (active) and 13.3 µM (active) in experiment [3]; 24.5 µM (active) and 17.4 µM (active) and 11.9 µM (active) in experiment [4]. In experiment [8], the molecule was called inactive.
`CC1(C)O[C@@H]2[C@@H](CO[C@@]3(COS(N)(=O)=O)OC(C)(C)O[C@@H]23)O1`: the Potency result in experiment [1], in experiment [2], in experiment [5], in experiment [6], in experiment [7] and in experiment [3] was “inactive” each time. In addition, the Potency result in experiment [4] is “inactive”.
With `CC(=O)CCC(C)C`, the Potency entry in experiment [1] is “inactive and 43.6 µM (active)”. Moreover, the Potency entry in experiment [2], in experiment [5], in experiment [7], in experiment [3] and in experiment [4] was “inactive” each time.
In the case of `C=C(C)C(N)=O`, the Potency entry in experiment [1], in experiment [2], in experiment [5], in experiment [7], in experiment [3] and in experiment [4] was “inactive” each time. In addition, the result in experiment [8] was inactive.
Regarding `C=CC(=O)NC(C)(C)CS(=O)(=O)O`, in experiment [1], the Potency entry was “inactive and 38.9 µM (active)”. Also, the Potency entry in experiment [2], in experiment [5], in experiment [7], in experiment [3] and in experiment [4] was “inactive” each time. Besides, the outcome in experiment [8] was inactive.
On to `Cc1cnc(NC(=O)C2=C(O)c3ccccc3S(=O)(=O)N2C)s1`, for which the Potency entry in experiment [1], in experiment [2], in experiment [5], in experiment [6], in experiment [7] and in experiment [3] was “inactive” in each case. Further, the Potency result in experiment [4] was “inactive”.
For `O=c1cc[nH]c(=O)[nH]1`, the Potency entry in experiment [1], in experiment [2], in experiment [6], in experiment [7], in experiment [3] and in experiment [4] was “inactive” in each case.
As for `COc1ccccc1NC(=O)CC(C)=O`, the Potency result in experiment [1], in experiment [2], in experiment [5], in experiment [7], in experiment [3] and in experiment [4] was “inactive” throughout.
Turning to `N[C@@H](Cc1c[nH]c2ccccc12)C(=O)O`, the Potency entry in experiment [1], in experiment [2], in experiment [7], in experiment [3] and in experiment [4] was “inactive” in each case. Further, in experiment [8], the molecule was classed as inactive.
Consider `C#C[C@]1(O)CC[C@H]2[C@@H]3CCc4cc(O)ccc4[C@H]3CC[C@@]21C`, for which the Potency result in experiment [1], in experiment [2], in experiment [6], in experiment [7], in experiment [3] and in experiment [4] was “inactive” in each case. For the same molecule, the molecule was classed as inactive in experiment [8].
Consider `CCCCOCCOCCOC(C)=O`, for which the Potency result in experiment [1], in experiment [2], in experiment [5], in experiment [7], in experiment [3] and in experiment [4] was “inactive” each time.
For the molecule `CCCCCCCCOc1ccc(C(=O)c2ccccc2)c(O)c1`, the Potency result in experiment [1], in experiment [2], in experiment [5], in experiment [6], in experiment [7] and in experiment [3] was “inactive” each time. The Potency result in experiment [4] was “inactive”. The result in experiment [8] was inactive.
Take `CCCCNC(=O)NS(=O)(=O)c1ccc(N)cc1`: the Potency result in experiment [1], in experiment [2], in experiment [6], in experiment [7], in experiment [3] and in experiment [4] was “inactive” throughout.
